Compounds with a hit are over-represented: about 4.7% of the library has one in this group of screens.
D1 potentiator: enhances dopamine response at the human D1 receptor | 360,000 compounds, 0.036% hits | P21728 | potentiation, % at 10 µM | HEK293 TREx D1 cells, calcium flux, dopamine EC20 potentiation; in the data active = potentiation above about 30%; also: 0% is about no effect
Target sequence (P21728 whole entry, looked up): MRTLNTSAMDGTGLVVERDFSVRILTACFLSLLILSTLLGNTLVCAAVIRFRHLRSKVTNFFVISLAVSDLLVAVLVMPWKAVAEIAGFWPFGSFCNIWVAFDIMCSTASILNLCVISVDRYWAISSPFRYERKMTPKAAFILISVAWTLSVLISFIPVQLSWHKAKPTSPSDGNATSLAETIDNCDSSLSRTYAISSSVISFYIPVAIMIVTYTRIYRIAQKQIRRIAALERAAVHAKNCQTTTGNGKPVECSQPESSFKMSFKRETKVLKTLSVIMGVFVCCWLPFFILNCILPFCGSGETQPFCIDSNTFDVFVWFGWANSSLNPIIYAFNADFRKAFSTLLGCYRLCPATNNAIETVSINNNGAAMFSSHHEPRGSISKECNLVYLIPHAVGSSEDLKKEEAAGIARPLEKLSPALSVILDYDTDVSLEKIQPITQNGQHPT
D1 ag: activates the human D1 dopamine receptor; HEK293 T-REx D1 cells, calcium flux, agonist mode; P21728; 360,000 compounds, 1% hits; activation, % at 2 µM; also: 0% is about no effect
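Inducible HEK293 T-REx D1 cells, force-coupled to calcium signalling, were plated at 4000 cells/well with tetracycline and held overnight at 30 C. After no-wash calcium dye loading, compound-evoked calcium rise over 180 s flagged agonists.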
D1 antagonist: human D1 dopamine receptor antagonism. P21728. HEK293 TREx D1 cells, calcium flux, dopamine EC80; active compounds read low. activity change, negative = inhibition, % at 10 µM. 360,000 compounds, 3.2% hits. AID 504652; in the data active = activity change below about -30%; also: % is scaled to controls: 0 for no effect and ±100 for the full control effect
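Kinetic fluorescence of a calcium dye serves as the read-out. D1-expressing Hek293 Trex cells, induced overnight at 30 C, are exposed to compound for 180 s before an EC80 dopamine addition, then read 180 s further.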
TRHR ag: agonists of human TRH receptor | AID 493084 | activation, % at 2 µM | TRHR cells, calcium flux fluo-8, FDSS agonist mode | 360,000 compounds, 0.18% hits; also: 0% is about no effect
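In this calcium-flux screen, cells bearing human TRHR are dye-loaded with fluo-8, baselined for 10 cycles, then exposed to library compounds; positive kinetic calcium responses during the agonist phase mark hits, with TRH as control.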
TRHR enhancer: allosterically enhances the human TRH receptor | 360,000 compounds, 0.66% hits | TRHR cells, fluo-8 calcium fluorescence, EC20 TRH enhancement | enhancement, % at 2 µM | P34981; in the data active = enhancement above about 30%; also: 0% is about no effect
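Enhancer read-out: after compound pinning and an initial kinetic agonist-mode read, an EC20 of TRH (10 nM final) was injected and fluo-8 calcium signal (Ex 480/Em 530) followed at 1 s/cycle for 100 cycles in TRHR-expressing cells.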
An asterisk follows results filed as active; ! = repeats disagree. Rule as the data show it, unless noted: active = activation above about 30%; inactive = the rest.

What do the screens show for `O=C(CCC(=O)N1CCSc2ccccc21)Nc1ccc(Cl)cc1`?
D1 potentiator: -3.1; D1 ag: 0.8; D1 antagonist: -6.5; TRHR ag: 0.2; TRHR enhancer: 2.7

What do the screens show for `C/C(=N/Nc1ccnc2cc(Cl)ccc12)c1ccc(N)cc1`?
D1 potentiator: -8.0; D1 ag: 11.5; D1 antagonist: -41.9*; TRHR ag: -0.8; TRHR enhancer: -3.0

How did COCCCNC(=O)Cn1cnc2sc(C)c(S(=O)(=O)N3CCC(C)CC3)c2c1=O do in these assays?
D1 potentiator: 3.5; D1 ag: -0.1; D1 antagonist: -3.1; TRHR ag: -0.1; TRHR enhancer: 2.7

What do the screens show for `COc1ccc(C)cc1NC(=O)CN(C)S(=O)(=O)c1ccc2c(c1)c(=O)n(C)c(=O)n2C`?
D1 potentiator: -1.6; D1 ag: 2.8; D1 antagonist: -30.2*!; TRHR ag: -0.1; TRHR enhancer: -1.9

Results for CCCCOc1ccc(S(=O)(=O)NC(=O)NCc2ccc(OCCC)cc2)cc1 ?
D1 potentiator: -14.9; D1 ag: 0.7; D1 antagonist: -38.4*; TRHR ag: -0.4; TRHR enhancer: -0.7

What do the screens show for `CN1CCN(c2ccc(NC(=O)c3cccc(S(=O)(=O)N4CCCC4)c3)cc2)CC1`?
D1 potentiator: -11.6; D1 ag: -0.5; D1 antagonist: -33.6*; TRHR ag: -0.1; TRHR enhancer: 0.9

How did O=C(CCc1nc2cccnc2n1-c1ccccc1)Nc1ccc(Cl)c(Cl)c1 do in these assays?
D1 potentiator: 2.8; D1 ag: -1.6; D1 antagonist: -1.4; TRHR ag: 0.7; TRHR enhancer: -3.5

How did CC1(C)CC(=O)C2=C(C1)OC(N)=C(C#N)C2c1cc2c(cc1[N+](=O)[O-])OCO2 (stereo not given) do in these assays?
D1 potentiator: -1.6; D1 ag: 0.8; D1 antagonist: -33.3*; TRHR ag: 1.2; TRHR enhancer: -0.5

How did CCOC(=O)CNS(=O)(=O)c1ccc(S(=O)(=O)N2CCCC2)cc1 do in these assays?
D1 potentiator: -0.1; D1 ag: 5.5; D1 antagonist: -103.3*; TRHR ag: 0.7; TRHR enhancer: 7.7

What do the screens show for `CNCc1c(OCc2ccccc2F)ccc2ccccc12`?
D1 potentiator: -2.9; D1 ag: 38.6*; D1 antagonist: -81.0*; TRHR ag: -0.7; TRHR enhancer: -1.1

How did Cc1ccc2c(CN3CCN(C(=O)c4ccc(F)cc4)CC3)cc(=O)oc2c1 do in these assays?
D1 potentiator: 0.2; D1 ag: -0.6; D1 antagonist: 0.5; TRHR ag: -0.5; TRHR enhancer: -6.2

What do the screens show for `Cc1cccc(C(=O)NNC(=O)c2c(-c3ccccc3Cl)noc2C)c1O`?
D1 potentiator: -1.8; D1 ag: 1.6; D1 antagonist: 1.6; TRHR ag: -0.1; TRHR enhancer: 30.8*

Results for Cc1noc(C)c1S(=O)(=O)NCCc1csc2nc(-c3ccc(F)cc3)nn12 ?
D1 potentiator: 1.6; D1 ag: 14.5; TRHR ag: 0.6; TRHR enhancer: -1.7

What do the screens show for `CCCCN1C(=O)C2(NNc3ccccc3O2)c2ccccc21` (stereo not given)?
D1 potentiator: -2.0; D1 ag: 74.2*; TRHR ag: 13.8; TRHR enhancer: -15.2

What do the screens show for `Nc1sc(-c2ccccc2)n[n+]1Cc1cccc2cccnc12`?
D1 potentiator: -7.7; D1 ag: 15.7; D1 antagonist: -42.9*; TRHR ag: -0.5; TRHR enhancer: -12.3

What do the screens show for `CCOc1ccccc1C1C(C(=O)Nc2ccccc2)=C(C)Nc2c(C(=O)Nc3ccc(F)cc3)cnn21` (stereo not given)?
D1 potentiator: -1.1; D1 ag: 0.7; D1 antagonist: 5.8; TRHR ag: -0.6; TRHR enhancer: -7.5

How did Cc1cc(N2CCN(S(=O)(=O)c3ccc4c(c3)OCCO4)CC2)n2ncnc2n1 do in these assays?
D1 potentiator: -4.2; D1 ag: 10.1; D1 antagonist: -46.3*; TRHR ag: -0.2; TRHR enhancer: -2.7

How did CCOC(=O)c1c(C)[nH]c(C)c1S(=O)(=O)NCC(=O)Nc1cc(C)ccc1OC do in these assays?
D1 potentiator: -1.6; D1 ag: 4.3; D1 antagonist: -7.3; TRHR ag: -0.5; TRHR enhancer: -3.5

Results for CSc1ncc(C(=O)Nc2cccc(Cl)c2C)c(-c2ccccc2)n1 ?
D1 potentiator: -2.9; D1 ag: -1.1; D1 antagonist: -1.6; TRHR ag: -0.4; TRHR enhancer: 20.1

How did Cc1ccc(NC(=O)Cn2c(=O)n(CCC(=O)N3CCc4ccccc4C3)c(=O)c3ccccc32)cc1 do in these assays?
D1 potentiator: 3.1; D1 ag: -2.9; D1 antagonist: -1.4; TRHR ag: -1.0; TRHR enhancer: -12.0

How did S=C(c1ccc(-c2ccccc2)cc1)N1CCOCC1 do in these assays?
D1 potentiator: -1.2; D1 ag: 0.9; D1 antagonist: -2.0; TRHR ag: 0.0; TRHR enhancer: 34.0*

What do the screens show for `Cc1ccc(CN2CCN(C(=O)c3ccco3)CC2)cc1`?
D1 potentiator: -6.9; D1 ag: -1.8; D1 antagonist: -30.4*; TRHR ag: 0.0; TRHR enhancer: -2.1

Results for CC(C)C(=O)NC(c1ccc([N+](=O)[O-])cc1)c1c(O)ccc2ccccc12 (stereo not given) ?
D1 potentiator: -7.4; D1 ag: 13.7; D1 antagonist: -31.9*; TRHR ag: -1.1; TRHR enhancer: 1.9

How did CC(C)c1nc(SCC(=O)Nc2ccc(N3CCOCC3)cc2)c2ccccc2n1 do in these assays?
D1 potentiator: -2.6; D1 ag: 0.6; D1 antagonist: -18.4; TRHR ag: -0.4; TRHR enhancer: -0.7

Results for OC(CNC1CCCC1)COc1ccc(-c2ccccc2)cc1 (stereo not given) ?
D1 potentiator: -7.5; D1 ag: 20.7; D1 antagonist: -28.1; TRHR ag: 1.9; TRHR enhancer: 17.6

How did Cc1cc2n(n1)CCC(=O)N2Cc1ccc(C(=O)Nc2cc(Cl)ccc2C)cc1 do in these assays?
D1 potentiator: 2.3; D1 ag: -2.2; D1 antagonist: -1.3; TRHR ag: -0.5; TRHR enhancer: -0.4

Results for CC(C)[C@H]1C(=O)Nc2ccccc2N1C(=O)N[C@@H](Cc1ccccc1)C(=O)N[C@@H](Cc1ccccc1)C(=O)O ?
D1 potentiator: 0.0; D1 ag: 0.2; D1 antagonist: -31.3*; TRHR ag: -0.2; TRHR enhancer: 3.1

Results for Cc1cccc(NC(=O)CN2C(=O)C3(SCC(=O)N3c3ccccc3)c3ccccc32)c1 (stereo not given) ?
D1 potentiator: -1.0; D1 ag: 4.9; D1 antagonist: -36.5*; TRHR ag: -2.0; TRHR enhancer: 3.5

Results for COc1ccc(CNC(=O)c2cccnc2Sc2ccc(Cl)cc2)cc1 ?
D1 potentiator: 0.8; D1 ag: 3.3; D1 antagonist: 2.9; TRHR ag: -0.4; TRHR enhancer: 0.4

Results for O=S(=O)(NCc1c(Cl)cccc1Oc1ccccc1)c1ccc(F)cc1 ?
D1 potentiator: -4.2; D1 ag: 28.6; D1 antagonist: -34.1*; TRHR ag: 4.4; TRHR enhancer: -6.5

What do the screens show for `CC(NC(=O)Nc1nnc(C(F)(F)F)s1)(C(F)(F)F)C(F)(F)F`?
D1 potentiator: -8.0; D1 ag: 41.0*; D1 antagonist: -29.0; TRHR ag: 11.8; TRHR enhancer: 3.3
